The panel holds about 83,000 compounds, 20% with a hit somewhere; the sample as a whole holds those more often.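 Negative percent growth values reflect cell death: -40 means 40% of the cells present at the start died, and -100 means all died.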 A number with no mark means an inactive call.
tested on: A549/ATCC NSCLC; test: NCI-60 one-dose screen, 48 h (100 = growth as untreated, 0 = no growth, -100 = all killed); conditions: 10 µM unless noted
Procedure: Growth inhibition of the A549/ATCC human Non-Small Cell Lung tumor cell line is measured as a screen for anti-cancer activity. Cells are grown in 96 well plates and exposed to the test compound for 48 hours. Compounds are tested at a single concentration, which is 10^-5 M for most compounds. The reported endpoint is percent growth (GI% or GIPRCNT), where numbers from 0 - 100% represent growth inhibition, and numbers from -100% - 0 represent cell death. For example, a value of 40 represents 60% growth inhibition. A value of 0 means no net growth occurred over the course of the experiment. A value of -40 indicates 40% of cells at the beginning of the experiment died by the end of the experiment. A value of -100 means all cells are dead at the end of the experiment.
NCI-60 Human Tumor Cell Lines Screen was performed using the standard one-dose NCI protocol, which is described in more detail at https://dtp.cancer.gov/discovery_development/nci-60/default.htm.
Compounds with GIPRCNT values below 10 were considered active. Activity score was based on GIPRCNT using the following formula: […]
Score is 0 for GIPRCNT values of 100 or above, 50 for GIPRCNT values of 0, and 100 for GIPRCNT values of -100.

Q: For `COc1nc2ccccc2s1`, which growth is on record?
A: 96.8%

Q: With `O=C(O)CCCCCNC(=O)OCc1ccccc1` as the molecule, how does the growth read?
A: 100%

Q: How did the growth turn out when `O=C(CCCl)OCCOc1ccccc1` was run?
A: 102%

Q: `CCOC(=O)CSCCC#N` was tested. Which growth did it give?
A: 101%

Q: With `O=C(Nc1ccc([N+](=O)[O-])cc1)C(=O)Nc1ccc([N+](=O)[O-])cc1` as the molecule, how does the growth read?
A: 67.7%

Q: `O=C(c1ccc(Cl)cc1)N1CCCCC1` was tested. Which growth did it give?
A: 95.4%

Q: With `Cc1c(Cl)cccc1N=C=S` as the molecule, how does the growth read?
A: 90.4%

Q: With `c1cc(CNCCNCc2ccncc2)ccn1` as the molecule, how does the growth read?
A: 97.7%

Q: For `CCCC(=O)CC(=O)c1ccccc1`, which growth is on record?
A: 97.9%

Q: For `O=C(O)CSCC(=O)Nc1cc(C(F)(F)F)ccc1Cl`, which growth is on record?
A: 106%

Q: With `CCCCNC(=O)c1ccc(OCC)cc1` as the molecule, how does the growth read?
A: 98.6%

Q: How did the growth turn out when `NNC(=O)N/N=C1\C(=O)N(c2nccs2)C(=O)C(=O)C1c1nc2ccccc2s1` (stereo not given) was run?
A: 75.8%

Q: For `O=Cc1ccc(O)c(O)c1`, which growth is on record?
A: 89.4%

Q: How did the growth turn out when `CN(CCCN(C)CCC1CCCCC1)CCC1CCCCC1` was run?
A: 83.7%

Q: Which growth does the source give for `Cc1ccc(S(=O)(=O)CCCl)cc1` here?
A: 89.5%

Q: How did the growth turn out when `CC(CCC#N)(CCC#N)C(=O)c1ccccc1` was run?
A: 97.1%

Q: `Oc1ccc2ccccc2c1CN1CCOCC1` was tested. Which growth did it give?
A: 99.7%

Q: `CSCC[C@@H]1C(=O)N(C)[C@H](C(C)(C)C)N1C(=O)c1ccccc1` was tested. Which growth did it give?
A: 101%

Q: Which growth does the source give for `CCCCCCCCCCCCCCCCCC(=O)NCCNC(=O)CCCCCCCCCCCCCCCCC` here?
A: 94.5%

Q: For `CC(C)C(=O)OCCOc1ccc(C(C)(C)C)cc1`, which growth is on record?
A: 88.4%

Q: `O=C1Nc2ccccc2/C1=C\c1ccccc1O` was tested. Which growth did it give?
A: 114%

Q: `Clc1ccc(/C=C/c2ccccn2)cc1` was tested. Which growth did it give?
A: 92.2%

Q: For `C=C1C(=O)C2CCC1C2` (stereo not given), which growth is on record?
A: 98.4%

Q: `CN(C)c1ncnc2c1cnn2C` was tested. Which growth did it give?
A: 93.9%

Q: For `CS(=O)CC(=N\O)/C(CS(C)=O)=N\O` (stereo not given), which growth is on record?
A: 97.4%

Q: How did the growth turn out when `CCCCCC(=O)OCCC1CCCCC1` was run?
A: 98.4%

Q: Which growth does the source give for `c1ccc(-c2ccc3ccccc3c2)cc1` here?
A: 84.2%

Q: `C1C[S+]2CC[S+]1CC2` was tested. Which growth did it give?
A: 98.9%

Q: `OCCNc1ccccc1` was tested. Which growth did it give?
A: 103%

Q: With `O=c1cc(Cl)nc2ccccn12` as the molecule, how does the growth read?
A: 107%

Q: Which growth does the source give for `COc1cc(-c2ccc(NC(=O)CC(C)=O)c(OC)c2)ccc1NC(=O)CC(C)=O` here?
A: 88.5%

Q: `C=CCC(OC(C)=O)c1ccc(OC)c(OC)c1` (stereo not given) was tested. Which growth did it give?
A: 104%

Q: For `CSc1nc2[nH]ncc2c(=O)[nH]1`, which growth is on record?
A: 111%

Q: How did the growth turn out when `CC(=O)[C@@]1(O)CC[C@H]2[C@@H]3CC[C@@H]4CC(=O)CC[C@]4(C)[C@H]3[C@@H](O)C[C@@]21C` was run?
A: 81.7%

Q: How did the growth turn out when `Nc1ccc2ccccc2c1-c1c(N)ccc2ccccc12` was run?
A: 19.9%

Q: `Cn1c(=O)c2[nH]c(CCCCC(=O)O)nc2n(C)c1=O` was tested. Which growth did it give?
A: 103%

Q: `CCCCN(C(=O)CC)c1ccccc1` was tested. Which growth did it give?
A: 96.5%

Q: With `CCOC(=O)C(COS(C)(=O)=O)(COS(C)(=O)=O)C(=O)OCC` as the molecule, how does the growth read?
A: 105%

Q: With `COC1(OC)C2(Cl)C(Cl)=C(Cl)C1(Cl)C1COCC12` (stereo not given) as the molecule, how does the growth read?
A: 64%

Q: Which growth does the source give for `Nc1ccccc1SC1CC(=O)N(c2ccc(Cl)c(Cl)c2)C1=O` (stereo not given) here?
A: 99.9%
